The values that follow come from PubChem BioAssay AID540257 (Southern Research Specialized Biocontainment Screening …, 2011).

The structures appear in SMILES notation. Among all 1,800 compounds or so, about 15 (0.8%) were called active. How the calls were made is not given here. The list is a sample of the results. Measured potencies and affinities stand elsewhere.

A short description of this test: antiviral activity against H1N1 influenza, dose response, cell-based, strain KY136 (AID 540257). To be noted: H1N1 KY136 influenza antiviral cell assay, % inhibition; series mostly up to 40 µM; inhibition: at the top concentration.
With `CCOC(=O)CC(NS(=O)(=O)c1ccc(NC(C)=O)cc1)c1ccc(OCC)cc1` (stereo not drawn), the “inhibition” value was 2.13% (inactive).

For `CN(C)c1ccc(C=c2c3ccccc3n3c2c2c([n+]3C)CCCC2)cc1`, the “inhibition” value was -4.87% (inactive).

As for `O=C(NC1CC1)C(=O)c1c(-c2ccccc2)[nH]c2ccccc12`, the “inhibition” value is 10.5% (inactive).

Take `Cc1nn(Cc2ccccc2)c(C)c1N`: the “inhibition” value is 0.83% (inactive).

For `S=c1sscc1-c1ccccc1`, the “inhibition” value was -0.7% (inactive).

Consider `COc1ccc(/C=C/C(=O)OCC(=O)NCCc2ccccc2)c(OC)c1`, for which the “inhibition” value was 1.74% (inactive).

For `COc1ccc(S(=O)(=O)N2CCOCC2)cc1NC(=O)CN1CCN(C)CC1`, the “inhibition” value is 1.93% (inactive).

For `COc1ccc(CSC2=NCCN2)cc1Cl`, the “inhibition” value is 4.9% (inactive).

`C=CCn1c(N)c(C(=O)NCCC2=CCCCC2)sc1=S`: the “inhibition” value is 0.45% (inactive).

Turning to `O=C(CN1C(=O)c2cccc3cccc(c23)C1=O)N1CCN(Cc2ccc3c(c2)OCO3)CC1`, the “inhibition” value was 0.12% (inactive).

Regarding `CCCn1nc([N+](=O)[O-])c(C(C#N)c2nc3ccccc3s2)c(Cl)c1=O` (stereo not drawn), the “inhibition” value was -5.69% (inactive).

Take `Cc1c(N2C(=O)/C(=C/c3ccccc3)SC2=S)c(=O)n(-c2ccccc2)n1C`: the “inhibition” value is 0.64% (inactive).

For the compound `O=C(NCCN1CCOCC1)c1cc2sccc2n1Cc1ccc(Cl)cc1`, the “inhibition” value is -1.06% (inactive).

Turning to `O=C(CSc1ccccc1)Nc1nnc(/C=C/c2ccccc2)s1`, the “inhibition” value was -1.63% (inactive).

Take `CCOC(=O)CCSCC(=O)Nc1nnc(C)s1`: the “inhibition” value was -0.12% (inactive).

As to `Cc1nc(CNS(=O)(=O)c2ccc3ccccc3c2)cs1`, the “inhibition” value was 1.86% (inactive).

For `CCc1nccn1C(=O)c1cnn2c(C(F)F)cc(-c3ccc(C)cc3)nc12`, the “inhibition” value is -2.08% (inactive).

`Cc1c(N/N=C(\C#N)C(=O)c2ccccc2)c(=O)n(-c2ccccc2)n1C`: the “inhibition” value was -2.12% (inactive).

For `COc1ccc2sc(NC(=O)c3ccco3)nc2c1`, the “inhibition” value was 0.7% (inactive).

`CCCc1ccc2oc(C(=O)NCc3nnc(C)o3)c(C)c2c1`: the “inhibition” value was -4.06% (inactive).

Take `O=C(N/N=C/c1cc(Br)c(O)c(Br)c1O)c1cccnc1`: the “inhibition” value was -4.64% (inactive).

On to `CCn1c(C(C)NC(=O)c2cccc(C)c2)nc2ccccc21` (stereo not drawn), for which the “inhibition” value was 2.67% (inactive).

As to `COc1ccc(C(CCNCc2ccc(N(C)C)cc2)C(C)C)cc1` (stereo not drawn), the “inhibition” value is -5.42% (inactive).

By inhibition is commonly meant the drop in the measured response relative to a control, in per cent.
